NR5A2 inv ag – LRH-1 (NR5A2) inverse agonists, primary screen, cell-based, luminescence, HEK293T, StAR-luciferase reporter. Nuclear receptor subfamily 5 group A member 2 (Homo sapiens), O00482. LRH-1 transfected, 24 h. inhibition, % at 3.6 µM. 360,000 compounds, 0.13% hits. AID 602396, 2012;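 active = inhibition above the mean inhibition of all tested compounds plus 3 SD, cut at about 73% in these data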
SRC2 inh – inhibition of GAL4-SRC2 driven luciferase reporter, primary screen, SRC2 inhibitor project, cell-based, luminescence. inhibition, % at 9 µM. 370,000 compounds, 0.17% hits. Nuclear receptor coactivator 2 (Homo sapiens), Q15596. AID 651957, 2012. HEK293 GAL4-SRC2 luciferase reporter;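 active = inhibition above the mean inhibition of all tested compounds plus 3 SD, set per campaign, cut at about 52% in these data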
GalR3 antagonist – GalR3 antagonists in HEK293 cells, primary screen, cell-based, fluorescence readout. Galanin receptor type 3 (Homo sapiens), O60755. HEK293 GalR3-CNG cAMP membrane potential fluorescence; galR3 body fused to GalR1 C-terminus. inhibition, % at 3 µM. 360,000 compounds, 0.44% hits;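 active = inhibition above the screen-wide average plus 3 SD, cut at about 13% in these data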;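 note: forskolin and galanin both at EC90 stimulate the cells; cAMP rise reported by CNG channel membrane potential dye signal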
Target sequence (O60755 1-299 limits assumed): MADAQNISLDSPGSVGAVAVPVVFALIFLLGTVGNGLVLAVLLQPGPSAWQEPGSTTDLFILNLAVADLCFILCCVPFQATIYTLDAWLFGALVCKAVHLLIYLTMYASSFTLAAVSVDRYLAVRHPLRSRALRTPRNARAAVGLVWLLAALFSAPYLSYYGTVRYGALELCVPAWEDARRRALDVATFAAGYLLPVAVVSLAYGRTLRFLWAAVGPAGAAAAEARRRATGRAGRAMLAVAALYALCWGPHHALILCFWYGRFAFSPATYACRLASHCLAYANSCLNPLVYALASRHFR
NR2F2 inh – NR2F2 transcriptional activity inhibitors, primary screen, cell-based, luciferase reporter, HEK293T, luminescence. COUP transcription factor 2 (Homo sapiens), P24468. HEK293T NGFI-A luciferase reporter. inhibition, % at 8.6 µM. 370,000 compounds, 0.7% hits. AID 686940, 2013;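 active = inhibition above a per-plate cutoff, mean inhibition of test wells between control levels plus 3 SD, cut at about 38% in these data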;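 note: cells cotransfected with COUP-TFII expression vector driving the NGFI-A reporter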
Target sequence (P24468 whole entry, looked up): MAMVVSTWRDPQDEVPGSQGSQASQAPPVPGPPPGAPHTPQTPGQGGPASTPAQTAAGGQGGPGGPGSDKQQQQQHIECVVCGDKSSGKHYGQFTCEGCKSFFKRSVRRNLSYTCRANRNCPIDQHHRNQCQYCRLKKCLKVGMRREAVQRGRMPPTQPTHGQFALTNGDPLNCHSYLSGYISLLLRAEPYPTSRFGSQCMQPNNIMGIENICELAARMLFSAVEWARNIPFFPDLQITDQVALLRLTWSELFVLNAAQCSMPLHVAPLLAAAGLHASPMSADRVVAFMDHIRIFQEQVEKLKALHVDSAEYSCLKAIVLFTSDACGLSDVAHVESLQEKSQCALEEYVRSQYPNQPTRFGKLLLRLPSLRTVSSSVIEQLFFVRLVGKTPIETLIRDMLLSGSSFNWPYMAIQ
SRC3 inh – SRC3 coactivator transcriptional activity inhibitors, primary screen, cell-based, luminescence | Nuclear receptor coactivator 3 (Homo sapiens), Q9Y6Q9 | HEK293 GAL4-SRC3 luciferase reporter | inhibition, % at 3.6 µM | 360,000 compounds, 0.17% hits | AID 588352, 2011;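 active = inhibition above a per-campaign cutoff, the mean of all compounds plus 3 SD, cut at about 60% in these data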;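 note: higher means less SRC3-driven luciferase light from the GAL4 reporter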
NCOA1 inh – SRC1 coactivator transcriptional activity inhibitors, primary screen, cell-based, luminescence | HEK293 GAL4-SRC1 luciferase reporter | inhibition, % at 3.6 µM | 360,000 compounds, 0.12% hits | AID 588354, 2011;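 active = inhibition above the campaign mean plus 3 SD, with each screening campaign given its own cutoff, cut at about 60% in these data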
GalR3 conf – GalR3 antagonist hit confirmation, cell-based, fluorescence, triplicate. shares compounds with GalR3 antagonist. HEK293 GalR3 CNG cAMP biosensor, membrane potential fluorescence; galR3 fused to GalR1 carboxy tail; challenged with forskolin and galanin at EC90. inhibition, % at 3 µM. 1,600 compounds, 59% hits. AID 652245, 2013;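 active = inhibition above the primary screen's cutoff, the mean inhibition of all screened compounds plus 3 SD, cut at about 13% in these data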
HEK-CNG parental – nonspecific cAMP agonists in parental HEK-CNG cells, counter-screen for GalR3 antagonist project, cell-based, fluorescence, high throughput; shares compounds with GalR3 antagonist; 1,600 compounds, 10% hits; activation, % at 3 µM; HEK293-CNG parental cells, cAMP membrane potential fluorescence; normalised: DMSO wells 0%, forskolin wells 100%; in the data active = activation above about 1.3%
Of the large screens only hits and unclear results are named; the others gave an inactive call (follow-up assays come after a bar, where shown). Shown are actives, neighbours in structure and some others; about 1.1% of the full set was active somewhere.

COc1cccc(-c2cc(NC=O)c3ncc(-c4ccc(OC)c(OC)c4)n3c2)c1	GalR3 antagonist 38 | GalR3 conf 39 | HEK-CNG parental inactive
CCCOc1ccc(Cl)cc1CN1CCOCC1	none
CC1=C(C(=O)OCc2ccc3c(c2)OCO3)C(c2ccccc2OCc2ccccc2)NC(=O)N1 (stereo unspecified)	none
COc1cccc(S(=O)(=O)Nc2ccc3c(c2)C(=O)N(C)C[C@H](OC)[C@H](C)CN[C@@H](C)CO3)c1	none (no result: SRC3 inh, NCOA1 inh)
CCSc1nnc(N2C(=O)C(O)=C(C(=O)c3ccco3)C2c2cccc(OC)c2)s1 (stereo unspecified)	GalR3 antagonist 14.0 | GalR3 conf inactive | HEK-CNG parental inactive
O=C(N/N=C/c1ccc(O)c(O)c1)N/N=C/c1ccc(O)c(O)c1	GalR3 antagonist 13 | GalR3 conf inactive | HEK-CNG parental inactive
COc1ccc(OC)c2sc(N3CCN(c4ccccc4)CC3)nc12	GalR3 antagonist 15 | GalR3 conf inactive | HEK-CNG parental inactive
COc1cc(C=O)ccc1OCCCOc1ccccc1[N+](=O)[O-]	none
Cc1nc(-c2ccc(C(=O)Nc3ccc(F)cc3)cc2)cs1	none
COc1cc(NC(=O)CNC(=O)Cn2cnc3sc(C)c(C)c3c2=O)cc(OC)c1OC	none
Nc1nc2c(C(=O)N3CCCC3)nnn2c2ccccc12	none (no result: NR5A2 inv ag, SRC3 inh, NCOA1 inh)
Cc1ccc(NC(=O)COc2cccc(C)c2C)cc1S(=O)(=O)N1CCCCCC1	none
C[C@@H]1ON(C)[C@H]2C[C@H]3c4[nH]c5cccc(-c6ccccc6F)c5c4CCN3C(=O)[C@@H]12	none (no result: NR5A2 inv ag, SRC3 inh, NCOA1 inh)
C[C@H](c1ccccc1)N1C[C@@H](COCc2ccccc2)Oc2cccc(F)c2S1(=O)=O	none (no result: NR5A2 inv ag, SRC3 inh, NCOA1 inh)
Cc1ccccc1C(=O)N(C)[C@H]1C[C@H]2c3[nH]c4c(-c5ccccc5)cccc4c3CCN2C[C@H]1[C@H](C)O	none (no result: NR5A2 inv ag, GalR3 antagonist, SRC3 inh, NCOA1 inh)
COc1ccc(-c2nc(C#N)c(NCc3cccnc3)o2)cc1OC	none
Cc1ccc(NC(=O)CCC(=O)N/N=C/c2ccc([N+](=O)[O-])o2)cc1C	none
COC(CNS(=O)(=O)c1ccc(S(=O)(=O)N2CCCC2)cc1)OC	GalR3 antagonist 13.4 | GalR3 conf inactive | HEK-CNG parental inactive
Cc1ccc2nc(SCC(=O)NCc3ccc(F)cc3)nc(=O)n2c1	GalR3 antagonist 18 | GalR3 conf inactive | HEK-CNG parental inactive
Cc1ccc2nc(-c3ccc(NC(=O)CSc4nnc(-c5cc(-c6ccc(F)cc6)n[nH]5)n4N)cc3)sc2c1	none (no result: NR5A2 inv ag, GalR3 antagonist, SRC3 inh, NCOA1 inh)
O=C1N=c2ccccc2=C1c1sc(=S)n(-c2ccc(O)cc2)c1O	GalR3 antagonist 13.5 | GalR3 conf inactive | HEK-CNG parental inactive
CCOC(=O)N1CCN(C(=O)CSCc2ccc(Br)cc2)CC1	none (no result: GalR3 antagonist) | GalR3 conf inactive | HEK-CNG parental inactive
O=C(CSc1nnc(-c2ccco2)c(-c2ccco2)n1)c1ccccc1	GalR3 antagonist 13 | GalR3 conf inactive | HEK-CNG parental inactive
Cn1c(=O)c2c(nc(NCc3cccnc3)n2Cc2ccc(Cl)cc2)n(C)c1=O	GalR3 antagonist 23.5 | GalR3 conf inactive | HEK-CNG parental inactive
Cc1cc(=O)[nH]c2ccc(S(=O)(=O)NC3CCCCC3)cc12	GalR3 antagonist 12.7 | GalR3 conf 38.3 | HEK-CNG parental inactive
O=C(c1cccnc1Cl)N1CCOCC1	GalR3 antagonist 13.1 | GalR3 conf inactive | HEK-CNG parental inactive
COCCCNC(=O)C[C@H]1C[C@@]2(C(=O)OC)C(=C[C@H](C3CCCC3)O[C@@H]2C)N(CCC2=CCCCC2)C1=O	none (no result: NR5A2 inv ag, GalR3 antagonist, SRC3 inh, NCOA1 inh)
O=C(Nc1ccccc1)/C(=C/c1ccc(O)cc1)NC(=O)c1ccco1	GalR3 antagonist 15 | GalR3 conf inactive | HEK-CNG parental inactive
OCC1(Cc2ccccc2)CCN(Cc2cnc(-c3cccc4ccccc34)nc2)CC1	none
CCN1C(=O)/C(=C2/Sc3ccccc3N2CC)S/C1=N\c1ncn[nH]1	GalR3 antagonist 17.8 | GalR3 conf inactive | HEK-CNG parental inactive
COC(=O)C1=C(C)N(Cc2ccc(C(F)(F)F)cc2)C(=NCc2ccccc2)NC1c1ccc(C(F)(F)F)cc1 (stereo unspecified)	none (no result: NR5A2 inv ag, SRC3 inh, NCOA1 inh)
CC(=O)N/C(=C/c1ccc2c(c1)OCO2)C(=O)NC(Cc1ccccc1)C(=O)O (stereo unspecified)	GalR3 antagonist 16 | GalR3 conf inactive | HEK-CNG parental inactive
Cc1nn(Cc2c(Cl)cccc2Cl)c(C)c1NC(=O)c1cc(C(C)C)on1	none (no result: GalR3 antagonist)
NC(=O)c1cn(-c2ccccc2)nc1-c1cc2ccccc2oc1=O	GalR3 antagonist 108.4 | GalR3 conf 94.6 | HEK-CNG parental inactive
O=C1COc2ccc(-c3csc(=Nc4ccc(OC(F)F)cc4)n3CC3CCCO3)cc2N1 (stereo unspecified)	none
c1ccc(-c2nnc(-c3ccccn3)c(-c3ccccn3)n2)nc1	none
O=[N+]([O-])c1ccc(COc2ccc(-c3[nH]ncc3-c3ccc(Cl)cc3)c(O)c2)cc1	none
O=c1c2ccccc2n(Cc2ccno2)n1[C@@H](Cc1ccccc1)Cn1cc(-c2ccc(-c3ccccc3)cc2)nn1	none (no result: NR5A2 inv ag, GalR3 antagonist, SRC3 inh, NCOA1 inh)
CCCCN1C(=O)c2ccccc2NC1c1ccc(OC)c(COc2ccc(NC(C)=O)cc2)c1 (stereo unspecified)	none (no result: NR5A2 inv ag, SRC2 inh, GalR3 antagonist, SRC3 inh, NCOA1 inh)
Cc1cc(C)c(C#N)c(SCc2[nH]nc3c2C(c2ccc(F)cc2)C(C#N)=C(N)O3)n1 (stereo unspecified)	GalR3 antagonist 18 | GalR3 conf 39 | HEK-CNG parental 4.4
COc1ccc(OCc2cc(=O)c3ccc4c(c3o2)C=CC(C)(C)O4)cc1OC	none
CC(C)Oc1ccc(F)cc1-c1cc(C(=O)NCc2cccs2)[nH]n1	GalR3 antagonist 22.9 | GalR3 conf inactive | HEK-CNG parental inactive
COc1ccc(/C=C/c2c([N+](=O)[O-])c(=O)n(C)c(=O)n2C)cc1OC	none
N#C/C(=C(/O)COc1ccc(Cl)cc1)c1nc2ccccc2s1	GalR3 antagonist 14 | GalR3 conf inactive | HEK-CNG parental 1.3
O=C(Nc1ccccc1)c1cc(C2COCCN2C(=O)CCCc2ccccc2)on1 (stereo unspecified)	none
COc1cc(C(=O)N/N=C/c2sccc2C)cc(OC)c1OC	GalR3 antagonist 14 | GalR3 conf inactive | HEK-CNG parental 1.8
COc1ccc(OCCOC(=O)c2[nH]c(C)c(C(C)=O)c2C)cc1	GalR3 antagonist 15.6 | GalR3 conf inactive | HEK-CNG parental inactive
COc1ccc(CNC(=O)CN(C(=O)CCC(=O)Nc2ccccn2)c2cccc(C)c2)cc1	GalR3 antagonist 13 | GalR3 conf 30 | HEK-CNG parental 1.3
O=C(O)CNC(=S)N(Cc1ccc(F)cc1)C1CCCCC1	none

Screening results (PubChem)
